Compound activity (PubChem BioAssay)
Giardia FBPA inh: inhibitors of Giardia lamblia fructose-1,6-bisphosphate aldolase. A8B2U2. Potency, µM (series often up to 59.6 µM), for inactives: top-dose activity, negative = inhibition, most hits filed as inhibitors. actives 0.71% (n = 290,000). purified Giardia FBPA; note: % is set by controls: 0 for no effect and ±100 for the full control effect; nearly all actives have a fitted effect of over 55% in size
Target sequence (A8B2U2 whole entry, looked up): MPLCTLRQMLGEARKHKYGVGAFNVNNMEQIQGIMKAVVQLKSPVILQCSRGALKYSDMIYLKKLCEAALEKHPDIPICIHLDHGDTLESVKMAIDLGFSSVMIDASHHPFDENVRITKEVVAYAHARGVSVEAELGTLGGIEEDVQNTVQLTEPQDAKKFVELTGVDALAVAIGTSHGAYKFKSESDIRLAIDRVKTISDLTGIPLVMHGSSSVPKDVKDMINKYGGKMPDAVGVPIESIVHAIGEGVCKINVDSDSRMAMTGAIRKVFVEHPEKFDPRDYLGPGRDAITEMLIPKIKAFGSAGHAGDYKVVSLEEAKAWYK
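Giardia FBPA (40 nM reagent) was preincubated 10 min at RT with compound (up to 57.5 uM final), then substrate plus GAPDH/TPI/NAD/arsenate coupling system with diaphorase/resazurin was added; resorufin fluorescence (525/598 nm) was read after 20 min.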
SARS PLpro yeast: inhibitors of SARS-CoV papain-like protease in yeast | S. cerevisiae expressing SARS-CoV PLpro, growth rescue | Potency, µM (highest dose often 32.9 µM), without a hit: top-dose activity, positive = growth rescue, hits mostly activators | actives 0.19% (n = 330,000); calls by dose curve; note: 0% is about no effect; nearly all actives have a fitted effect of over 55% in size
AmpC no deterg: blocks E. coli AmpC beta-lactamase in detergent-free assay; P00811; AmpC nitrocefin hydrolysis, absorbance 480 nm, 0.0001% Triton; Potency, µM (top dose mostly 57.1 µM), inactives show at the top dose activity change, negative = inhibition, actives largely listed as inhibitors; actives 0.52% (n = 330,000); AID 485341;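 note: plate controls were no compound for no effect and no enzyme for full effect; nearly all actives have a fitted effect of over 20% in size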
Target sequence (P00811 whole entry, looked up): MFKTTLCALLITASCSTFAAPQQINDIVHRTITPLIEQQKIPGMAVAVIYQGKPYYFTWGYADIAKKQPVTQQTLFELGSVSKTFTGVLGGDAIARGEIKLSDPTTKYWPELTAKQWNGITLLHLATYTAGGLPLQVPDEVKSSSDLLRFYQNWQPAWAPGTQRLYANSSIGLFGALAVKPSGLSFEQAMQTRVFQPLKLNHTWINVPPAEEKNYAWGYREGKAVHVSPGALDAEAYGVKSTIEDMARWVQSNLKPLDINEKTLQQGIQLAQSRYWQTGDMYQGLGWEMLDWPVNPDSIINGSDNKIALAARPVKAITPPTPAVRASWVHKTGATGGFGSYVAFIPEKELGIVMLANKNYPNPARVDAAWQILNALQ
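20 mM phosphate pH 7.0 + 0.01% (detergent screen) or 0.0001% Triton X-100; 5.3 nM AmpC reagent; cpd preinc 15 min RT; nitrocefin (800 uM stock) to start; A480 q20 s × 4 min; Activity was normalised to no-enzyme and no-compound control wells.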
AmpC inh detg: AmpC beta-lactamase inhibition with detergent present; Potency, µM (doses to about 114 µM), for inactives: top-dose activity change, negative = inhibition, usual class: inhibitors; actives 0.041% (n = 370,000); AmpC hydrolysis of nitrocefin, absorbance 480 nm, 0.01% Triton;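 note: 0% = no-compound wells and -100% = no-enzyme wells; nearly all actives have a fitted effect of over 25% in size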
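AmpC (5.3 nM in the dispensed reagent) in 20 mM phosphate pH 7.0 with 0.01% (detergent screen) or 0.0001% Triton X-100 was preincubated with compounds for 15 min at room temperature. Nitrocefin was then added from an 800 uM solution, and hydrolysis was followed at 480 nm.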
* marks the source's active call; other numbers are inactive results; [ ] = remark or other dose. Only some compounds are listed: those with a hit (about 1.1% of all), similar ones and a draw of the others. Unless noted, calls come from the whole dose curve; as a rule, active = well fitted curve in the direction sought with a large enough effect; inconclusive = small, poorly fitted or top-dose-only effect, or another doubt; inactive = no such curve, though single readings can be large; an effect the other way counts as inactive or inconclusive. Potency is the fitted concentration of half-maximal effect.

Screening O=C(CN1C(=O)COc2ccccc21)N1CCC2(CC1)OCCO2 returned Giardia FBPA inh 9.6%, SARS PLpro yeast 5.5%, AmpC no deterg -18.8% and AmpC inh detg inconclusive.
Cc1ccc(C2C3=C(CCCC3=O)N=C3c4ccccc4C(=O)C32)cc1 (configuration not stated) was read as Giardia FBPA inh -21.8%, SARS PLpro yeast -4.2%, AmpC no deterg 17.8µM* and AmpC inh detg -2.9%.
For COc1ccc(N=CC2=C(O)CC(C)(C)CC2=O)cc1 the results were Giardia FBPA inh -2.4%, SARS PLpro yeast 12.6µM*, AmpC no deterg -20.6% and AmpC inh detg -2.3%.
`CC[C@H](C)[C@H](NC(=O)[C@H](C)NC(=O)CNC(=O)[C@H](CCCCN)NC(=O)[C@H](CC(N)=O)NC(=O)[C@H](CO)NC(=O)CN)C(=O)N[C@H](C(=O)NCC(=O)N[C@@H](CC(C)C)C(=O)N[C@@H](CCSC)C(=O)O)[C@@H](C)CC` gave Giardia FBPA inh 5.1%.
Screening Oc1[nH]c2ccc(Br)cc2c1N=NC(=S)Nc1ccc(F)cc1 returned Giardia FBPA inh 6.4%, SARS PLpro yeast -0.6%, AmpC no deterg -48.6% and AmpC inh detg 2.3%.
For Cc1cc(C(=O)CSc2nnnn2-c2ccc(O)cc2)c(C)n1Cc1ccc2c(c1)OCO2 the results were Giardia FBPA inh -0.1%, SARS PLpro yeast 3.4%, AmpC no deterg 2.24µM* and AmpC inh detg -7.9%.
`COc1cccc(C(=O)NC(=S)Nc2ccccc2N2CCOCC2)c1` gave SARS PLpro yeast -1.7%, AmpC no deterg -2.3% and AmpC inh detg 4.1%.
Screening CC(O)C(C(=O)OCc1ccc([N+](=O)[O-])cc1)N1C(=O)c2ccccc2C1=O (configuration not stated) returned Giardia FBPA inh 3.3%, SARS PLpro yeast 5.1%, AmpC no deterg -10.2% and AmpC inh detg 79.4µM*.
CCN1C(=O)/C(=C/c2ccc(N3CCCC3)cc2)NC1=S was read as Giardia FBPA inh -2.1%, SARS PLpro yeast -11.3%, AmpC no deterg 28.2µM* and AmpC inh detg -5.4%.
COc1ccc(NC(=O)C2CCCCN2S(=O)(=O)c2ccc(F)cc2)cc1 (configuration not stated) was read as Giardia FBPA inh -17.0%, SARS PLpro yeast -12.7%, AmpC no deterg 3.16µM* and AmpC inh detg 12.5%.
Screening CC1CCN(c2nc(Cl)nc(Nc3ccc([N+](=O)[O-])cc3)n2)CC1 returned Giardia FBPA inh -0.4%, SARS PLpro yeast -103.5%, AmpC no deterg 10µM* and AmpC inh detg inconclusive.
COC(=O)c1ccccc1NC(=S)NC(=O)c1ccccc1C was read as Giardia FBPA inh -9.8%, SARS PLpro yeast -27.8%, AmpC no deterg -59.2% and AmpC inh detg 39.8µM*.
`Cc1cc2cc(CNC(=O)Nc3ccccc3)ccc2[nH]1` gave Giardia FBPA inh -9.9%, SARS PLpro yeast -5.5%, AmpC no deterg 22.4µM* and AmpC inh detg -3.8%.
COc1cccc(C2=Nn3c(nnc3-c3cc(OC)ccc3OC)SC2)c1 was read as Giardia FBPA inh -0.7%.
For COC(=O)C1=C(C(=O)OC)[C@@H]2Nc3ccccc3[C@@]23C[C@@H](C(=O)OC)N(S(=O)(=O)c2ccc4c(c2)OCCN4C)C3=N1 the results were Giardia FBPA inh 1.2%[12.9 µM].
`Oc1ccc(NC(=S)N=Nc2c(O)[nH]c3ccc(Br)cc23)cc1` gave Giardia FBPA inh 6.8%, SARS PLpro yeast 1.2%, AmpC no deterg 17.8µM* and AmpC inh detg 1.5%.
Screening Cn1c(=O)c2c(SCC(=O)NCc3ccco3)nc(CC(C)(C)C)nc2n(C)c1=O returned Giardia FBPA inh 8.2%, SARS PLpro yeast 2.3%, AmpC no deterg 22.8% and AmpC inh detg inconclusive.
C[C@@H]1O[C@@H](OC2CC(O)C3(CO)C4C(CCC3(O)C2)C2(O)CCC(C3=CC(=O)OC3)C2(C)C[C@H]4O)[C@H](O)[C@H](O)[C@H]1O (some centres not stated) was read as Giardia FBPA inh 2.1%.
O=C1/C(=C/C=C/c2ccco2)SC(=S)N1c1ccc(O)cc1 was read as Giardia FBPA inh inconclusive, SARS PLpro yeast -7.7%, AmpC no deterg 15.8µM* and AmpC inh detg -1.0%.
`O=C(c1ccccc1)c1ccc(N2CCN(C(=O)c3cccc(F)c3F)CC2)c(F)c1` gave SARS PLpro yeast 6.31µM*, AmpC no deterg 41.7% and AmpC inh detg 0.5%.
Screening CCc1cccc(NC(=O)Cn2c(-c3ccccc3)cc(C(C)=O)c2C)c1 returned Giardia FBPA inh 0.7%, SARS PLpro yeast 13.3%, AmpC no deterg -44.0% and AmpC inh detg -12.5%.
Screening Cc1ccc2c(c1)Oc1ccc(NC(=O)CCCl)cc1C(=O)N2 returned Giardia FBPA inh -1.6%, SARS PLpro yeast -0.1%, AmpC no deterg 20µM* and AmpC inh detg inconclusive.
Screening Cc1ccc(NC(=O)C2(S(=O)(=O)c3ccc(C)cc3)CC2)cc1 returned Giardia FBPA inh 5.5%, SARS PLpro yeast 3.3%, AmpC no deterg -22.1% and AmpC inh detg inconclusive.
For N[C@@H](CCCCNC(=O)CCCC[C@@H]1SC[C@H]2NC(=O)N[C@H]12)C(=O)O the results were Giardia FBPA inh -14.9%.
Cc1cc(NC(=O)COC(=O)c2cc([N+](=O)[O-])ccc2N2CCOCC2)ccc1Br was read as SARS PLpro yeast -13.9%, AmpC no deterg 31.6µM* and AmpC inh detg inconclusive.
`CC(=O)NCc1c(Cl)cccc1-n1cccc1` gave Giardia FBPA inh 6.2%, SARS PLpro yeast 10µM*, AmpC no deterg -8.9% and AmpC inh detg 1.1%.
`CC1(C)CC(=O)c2c(oc3cc(O)c(O)cc23)C1` gave Giardia FBPA inh 3.15µM*, SARS PLpro yeast -3.1%, AmpC no deterg -32.3% and AmpC inh detg -7.1%.
Screening O=C1C2C3C=CC(CC3)C2C(=O)N1/N=C/c1c(O)ccc2ccccc12 (configuration not stated) returned Giardia FBPA inh 11.8%, SARS PLpro yeast 6.7%, AmpC no deterg 138.3% and AmpC inh detg -9.4%.
For Cc1cc(C)nc(NS(=O)(=O)c2ccc(Br)s2)c1 the results were Giardia FBPA inh inconclusive, SARS PLpro yeast 13.8%, AmpC no deterg -10.1% and AmpC inh detg 9.5%.
`Cc1cc(C)c2c(NC(=O)c3ccccc3Cl)c(C(=O)NCc3ccc(Cl)cc3)sc2n1` gave AmpC inh detg -3.2%.
COc1ccc2c(c1)O[C@@H](c1cccc(C(F)(F)F)c1)[C@H](OC(=O)NCCOc1ccccc1)C2=O was read as Giardia FBPA inh -0.5%.
Screening COc1cccc(C(=O)Nc2cccc(C(=O)NC3=NN(c4c(Cl)cc(Cl)cc4Cl)C(=O)C3)c2)c1 returned Giardia FBPA inh 22.5%, SARS PLpro yeast -0.9%, AmpC no deterg 17.8µM* and AmpC inh detg -12.9%.
